Several values for one entry are separate records, joined by “and”; a condition that tells them apart may be missing. Identical values can stand only once. The panel holds about 79,000 compounds, 15% with a hit somewhere; the sample as a whole holds those more often. Activity calls are given as the source filed them. No stated cut-off is given here; in the data, active means growth inhibition above about 70%; inactive means the rest.
Experiments:
[1] = NCI Yeast Anticancer Drug Screen. Data for the rad50 strain (AID 155);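 further: 0% = growth of vehicle-only cultures of the same strain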; details: S. cerevisiae rad50 strain growth inhibition, stronger effect = higher value
In short: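 DNA repair mutant yeast, compound exposure, growth read-out; inhibition is taken relative to vehicle.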

[2] = NCI Yeast Anticancer Drug Screen. Data for the sgs1 mgt1 strain (AID 161);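 further: 0% = growth of cultures given vehicle only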; details: S. cerevisiae sgs1 mgt1 strain, stronger effect = higher value
In short: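 Mutant yeast exposed to compound; growth scored against vehicle-only wells.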

[3] = NCI Yeast Anticancer Drug Screen. Data for the cln2 rad14 strain (AID 165);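 further: 0% = growth equal to vehicle treated cultures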; details: S. cerevisiae cln2 rad14 strain, stronger effect = higher value
In short: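 Growth of compound-exposed yeast (cln2 rad14 genotype) measured and expressed as inhibition relative to vehicle.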

[4] = NCI Yeast Anticancer Drug Screen. Data for the bub3 strain (AID 167); details: S. cerevisiae bub3 mutant strain, stronger effect = higher value
In short: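 In this screen, a yeast mutant lacking normal mitotic checkpoint function is challenged with compound. Relative growth versus vehicle gives the inhibition value.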

[5] = NCI Yeast Anticancer Drug Screen. Data for the mlh1 rad18 strain (AID 175); details: S. cerevisiae mlh1 rad18 strain growth inhibition, stronger effect = higher value
In short: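 In this whole-cell yeast screen, a strain with altered DNA damage repair is challenged with compound, and its growth is measured against matched vehicle-treated controls.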

[6] = NCI Yeast Anticancer Drug Screen. Data for the mec2-1 strain (AID 157); details: S. cerevisiae mec2-1 strain, stronger effect = higher value
In short: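 Test agents were screened against the mec2-1 yeast strain, with defined DNA repair or cell cycle alteration. Growth was scored as inhibition against vehicle-only controls.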

[7] = at 5.0 µM (retest, dose inferred, filed as 0.5)
[8] = at 50.0 µM (retest, dose inferred, filed as 5.0)

Measured: growth inhibition

CCCCCCCCCCCCCC(=O)N1CCOCC1
active: [1]; [8] 99% | [1]; at 50.0 µM 97.8% | [2]; [8] 99% | [2]; at 50.0 µM 98% | [3]; [8] 99% | [3]; at 50.0 µM 96.5% | [4]; [8] 99% | [4]; at 50.0 µM 99.6% | [5]; [8] 99% | [5]; at 50.0 µM 99.3%
inactive: [1]; [7] 0% | [2]; [7] -3% | [3]; [7] -1% | [4]; [7] 4% | [5]; [7] 7%

Nc1ncnc2c1ncn2C1OC(CO)C(O)C1O (stereo not drawn)
inactive: [1]; at 50.0 µM -12.3% and 53.1% and 0.85% | [6]; at 50.0 µM -10.9% and 11.8% and -9.1% | [2]; at 50.0 µM -1.8% and 43.4% and 5.55% | [3]; at 50.0 µM 14.6% and -0.75% and -5.05% | [4]; at 50.0 µM 4.6% and 18.7% and 26.4% | [5]; at 50.0 µM -23.1% and 27.6% and 19.4%

CCC[CH2][Sn]([CH2]CCC)([S]/C(C#N)=N/N=C/c1ccc(N(C)C)cc1)[S]/C(C#N)=N/N=C/c1ccc(N(C)C)cc1
inactive: [6]; [7] 66% | [2]; [7] 52% | [3]; [7] 40% | [4]; [7] 64%
active: [6]; [8] 98% | [6]; at 50.0 µM 92.5% | [2]; [8] 98% | [2]; at 50.0 µM 95.8% | [3]; [8] 94% | [3]; at 50.0 µM 95% | [4]; [8] 99% | [4]; at 50.0 µM 95.8% | [5]; [7] 72% | [5]; [8] 98% | [5]; at 50.0 µM 95.9%

CCC(CCCN(CC)CCc1ccccc1)OC(=O)c1cc(OC)c(OC)c(OC)c1 (stereo not drawn)
inactive: [1]; [7] 5% | [1]; [8] 17% | [1]; at 50.0 µM 22.4% | [2]; [7] -1% | [2]; [8] 30% | [2]; at 50.0 µM 37.8% | [3]; [7] 2% | [3]; [8] 0% | [3]; at 50.0 µM 35.6% | [4]; [7] 4% | [4]; [8] 18% | [4]; at 50.0 µM 4% | [5]; [7] 5% | [5]; [8] 10% | [5]; at 50.0 µM 54.5%

CNc1ccc2c(c1)c1ccccc1n2C
active: [1]; at 50.0 µM 71.3% | [4]; at 50.0 µM 74.5%
inactive: [1]; [7] 11% | [1]; [8] 26% | [2]; [7] 3% | [2]; [8] 21% | [2]; at 50.0 µM 40.1% | [3]; [7] -1% | [3]; [8] -1% | [3]; at 50.0 µM 65.5% | [4]; [7] -1% | [4]; [8] 35% | [5]; [7] 14% | [5]; [8] 34% | [5]; at 50.0 µM 52%

CS/C(N)=N/NC(=O)CCC(=O)Nc1cc(Cl)c(Cl)cc1Cl
inactive: [6]; [7] 9% | [6]; [8] -2% | [6]; at 50.0 µM 3% | [2]; [7] 6% | [2]; [8] 16% | [2]; at 50.0 µM -10.2% | [3]; [7] 13% | [3]; [8] 13% | [3]; at 50.0 µM 15% | [4]; [7] 4% | [4]; [8] 4% | [4]; at 50.0 µM -0.85% | [5]; [7] 5% | [5]; [8] 3% | [5]; at 50.0 µM 19.5%

Cc1c(Cl)nc(-c2ccccc2)nc1C(=O)CCl
inactive: [6]; [7] 67% | [6]; at 50.0 µM -0.1% | [3]; [7] 22% | [3]; [8] 66% | [3]; at 50.0 µM 9.45% | [4]; [7] 38% | [4]; at 50.0 µM -34.3% | [5]; [7] 65% | [5]; at 50.0 µM 4.5%
active: [6]; [8] 91% | [2]; [7] 90% | [2]; [8] 93% | [2]; at 50.0 µM 70.5% | [4]; [8] 86% | [5]; [8] 89%

CCCCCCCCCCCCCCCCCC(=O)OCC(COC(=O)CCCN)OC(=O)CCCN (stereo not drawn)
inactive: [1]; [7] 18% | [2]; [7] 3% | [3]; [7] 5% | [3]; at 50.0 µM 69% | [4]; [7] 5% | [5]; [7] 32%
active: [1]; [8] 99% | [1]; at 50.0 µM 98.7% | [2]; [8] 99% | [2]; at 50.0 µM 98% | [3]; [8] 96% | [4]; [8] 99% | [4]; at 50.0 µM 98.6% | [5]; [8] 99% | [5]; at 50.0 µM 97.5%

N#[N+]c1ccc2c(S(=O)(=O)Oc3ccc(C(=O)c4ccccc4)c(OS(=O)(=O)c4cccc5c([O-])c([N+]#N)ccc45)c3)cccc2c1[O-]
inactive: [1]; [7] -10% | [1]; [8] 46% | [2]; [7] 1% | [2]; [8] 59% | [3]; [7] 36% | [3]; [8] 45% | [4]; [7] -3% | [4]; [8] 31% | [5]; [7] -13% | [5]; [8] 4%
active: [1]; at 50.0 µM 82.5% | [2]; at 50.0 µM 77.2% | [3]; at 50.0 µM 84% | [4]; at 50.0 µM 77.1% | [5]; at 50.0 µM 72.7%

O=C(O)C1C2CC3C(OC(=O)C31)C2Br (stereo not drawn)
inactive: [1]; at 50.0 µM 11.9% and 4.1% and 9.9% | [6]; at 50.0 µM 2.75% and 16.8% and -4.3% | [2]; at 50.0 µM -22.2% and 2.5% and 6.9% | [3]; at 50.0 µM -24.1% and -98.7% and -25.1% | [4]; at 50.0 µM -47.9% and 10.9% and 11.8% | [5]; at 50.0 µM 11.2% and 18.6% and 32%

COc1ccc(CC[N+]2(C)COc3cc4oc(=O)cc(C)c4cc3C2)cc1OC (stereo not drawn)
inactive: [1]; [7] 5% | [1]; [8] 9% | [1]; at 50.0 µM -42.5% | [2]; [7] 0% | [2]; [8] -6% | [2]; at 50.0 µM -27.9% | [3]; [7] -21% | [3]; [8] 9% | [3]; at 50.0 µM 34.6% | [4]; [7] -8% | [4]; [8] 0% | [4]; at 50.0 µM -20.9% | [5]; [7] 9% | [5]; [8] 7% | [5]; at 50.0 µM -32.5%

CCOc1c(N=Nc2ccccc2OC)c(C)nn1C(N)=S
inactive: [6]; [7] -10% | [6]; [8] 21% | [6]; at 50.0 µM 3.9% | [2]; [7] -5% | [2]; [8] 41% | [2]; at 50.0 µM 9.1% | [3]; [7] -2% | [3]; [8] 3% | [3]; at 50.0 µM -20.6% | [4]; [7] 1% | [4]; [8] 14% | [4]; at 50.0 µM 22.9% | [5]; [7] -4% | [5]; [8] 21% | [5]; at 50.0 µM 29.9%

COc1cc(/C=C/C(C)=O)ccc1O
inactive: [1]; at 50.0 µM 18.1% and 35.2% and 5.45% | [6]; at 50.0 µM -10.4% and 9.95% and -15.9% | [2]; at 50.0 µM -6.5% and 21.9% and -16.1% | [3]; at 50.0 µM -17.4% and -22.3% and -1.45% | [4]; at 50.0 µM 1.7% and 3.35% and 4.4% | [5]; at 50.0 µM -4.85% and 23.2% and -20.9%

CC(C)(CN1CCCCC1)C(=O)CC(SCCS(=O)(=O)O)c1ccc(Cl)cc1 (stereo not drawn)
active: [1]; [8] 88% | [2]; [8] 85% | [3]; [8] 91% | [4]; [8] 97% | [5]; [8] 89%
inactive: [1]; [7] 16% | [1]; at 50.0 µM 19.2% | [2]; [7] -9% | [2]; at 50.0 µM 39.1% | [3]; [7] -1% | [3]; at 50.0 µM 55.7% | [4]; [7] -13% | [4]; at 50.0 µM 25.6% | [5]; [7] 1% | [5]; at 50.0 µM 11.1%

O=C(NCCc1c(-c2ccccc2)[nH]c2ccccc12)C(F)(F)F
inactive: [1]; [7] 11% | [1]; at 50.0 µM 46.6% | [6]; [7] -3% | [6]; at 50.0 µM 49.8% | [2]; [7] 10% | [3]; [7] -2% | [3]; at 50.0 µM 59.2% | [4]; [7] -10% | [5]; [7] 3% | [5]; at 50.0 µM 60.3%
active: [2]; at 50.0 µM 79.5% | [4]; at 50.0 µM 72.5%

CCOC(=O)CC(NC(=O)c1[nH]cnc1/N=N/N(C)C)C(=O)OCC (stereo not drawn)
inactive: [1]; [7] -24% | [6]; [7] -8% | [3]; [7] -11% | [4]; [7] -12% | [5]; [7] -24%
active: [1]; [8] 95% | [1]; at 50.0 µM 89.1% | [6]; [8] 97% | [6]; at 50.0 µM 91.5% | [3]; [8] 96% | [3]; at 50.0 µM 91% | [4]; [8] 97% | [4]; at 50.0 µM 91.8% | [5]; [8] 97% | [5]; at 50.0 µM 78%

O=Nc1ccccc1N=O
inactive: [1]; [7] 48% | [6]; [7] 30% | [3]; [7] 36%
active: [1]; [8] 99% | [1]; at 50.0 µM 99.5% | [6]; [8] 99% | [6]; at 50.0 µM 99.4% | [3]; [8] 97% | [3]; at 50.0 µM 98.3% | [5]; [7] 91% | [5]; [8] 99% | [5]; at 50.0 µM 99.4%

CC1=CC(O)C2CC1C2(C)C (stereo not drawn)
inactive: [1]; at 50.0 µM 12.1% and 3.35% and 3.95% | [6]; at 50.0 µM -24.1% and -1.15% and -0.85% | [2]; at 50.0 µM -12.6% and 3.35% and -8.95% | [3]; at 50.0 µM 3.25% and -9% and -2.6% | [4]; at 50.0 µM -6.5% and -10.9% and 2.05% | [5]; at 50.0 µM -8.1% and 0.55% and 8.15%

CC(C)/C(Cl)=N\OC(=O)Nc1ccc(S(N)(=O)=O)cc1
active: [4]; at 50.0 µM 77.2%
inactive: [6]; [7] 26% | [6]; [8] 28% | [6]; at 50.0 µM 18.8% | [2]; [7] 2% | [2]; [8] -23% | [2]; at 50.0 µM 68% | [3]; [7] 21% | [3]; [8] 33% | [3]; at 50.0 µM 45% | [4]; [7] 7% | [4]; [8] 26% | [5]; [7] 22% | [5]; [8] 38% | [5]; at 50.0 µM -38.8%
